A short description of test [1]: NCI Yeast Anticancer Drug Screen. Data for the rad50 strain (AID 155).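 Also: 0% = growth of vehicle-only cultures of the same strain.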 Conditions: S. cerevisiae rad50 strain growth inhibition; at 50.0 µM; active compounds read high. The gist of the method: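 Compounds were tested on a yeast strain with an engineered DNA damage repair alteration; the reported value is growth inhibition normalised to vehicle treatment.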
Test [2] in a line: NCI Yeast Anticancer Drug Screen. Data for the mec2-1 strain (AID 157). Conditions: S. cerevisiae mec2-1 strain, at 50.0 µM, active compounds read high. Put shortly: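 mec2-1 yeast strain, carrying an alteration in DNA damage repair or cell cycle control, was exposed to compounds; growth inhibition was measured relative to vehicle-treated controls.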
Test [3] is described as follows: NCI Yeast Anticancer Drug Screen. Data for the sgs1 mgt1 strain (AID 161).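 Also: 0% = growth of cultures given vehicle only.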 The conditions noted are these: S. cerevisiae sgs1 mgt1 strain, at 50.0 µM, active compounds read high. The gist of the method: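 Growth of a repair-deficient yeast mutant was monitored after compound treatment and expressed as inhibition relative to vehicle-treated cultures.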
Test [4] in a line: NCI Yeast Anticancer Drug Screen. Data for the cln2 rad14 strain (AID 165).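 Also: 0% = growth equal to vehicle treated cultures.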 The conditions noted are these: S. cerevisiae cln2 rad14 strain, at 50.0 µM, active compounds read high. The gist of the method:
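Yeast carrying cln2 and rad14 alterations (cell cycle control and DNA damage repair) were exposed to compounds. Growth inhibition was measured against vehicle-treated controls.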

Test [5] can be described thus: NCI Yeast Anticancer Drug Screen. Data for the bub3 strain (AID 167). The conditions noted are these: S. cerevisiae bub3 mutant strain, at 50.0 µM, active compounds read high. The gist of the method: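 Growth of a checkpoint-deficient yeast mutant is measured after compound exposure. Values represent inhibition relative to vehicle.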
A short description of test [6]: NCI Yeast Anticancer Drug Screen. Data for the mlh1 rad18 strain (AID 175). The conditions noted are these: S. cerevisiae mlh1 rad18 strain growth inhibition; at 50.0 µM; active compounds read high. Put shortly: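 Growth inhibition of the yeast strain was measured after compound exposure and expressed relative to vehicle-treated controls. The strain carries defined defects in DNA damage repair.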

Values joined by “and” are separate entries in the source; they are usually repeats but may differ in a detail not shown here. Equal entries are not always repeated. Compounds without any hit were thinned out: in the full panel of roughly 79,000, 15% have a hit. Values without a mark were called inactive. Active and inactive are the calls of the source. Rule as the data show it: active = growth inhibition above about 70%; inactive = the rest.

In the case of `CC(=O)Nc1ccc(S(=O)c2ccc(NC(C)=O)cc2)cc1`, the growth inhibition in test [1] is -25.6% and 12%; in test [2], -21.3% and 9.5%; in test [3], -45.5% and 12.1%; in test [4], 7.1% and -22.4%; in test [5] it was -15.6% and 10.3%; in test [6], -34.8% and 24.6%.
On to `Cc1ccc(C2=Nc3c(N)nc(N)nc3NC(c3ccccc3)C2)cc1` (configuration not stated), for which the growth inhibition was 78.3% (active) and 79.8% (active) in test [1]; 81.8% (active) and 79.5% (active) in test [2]; 89.2% (active) and 89.4% (active) in test [3]; 63.5% and 62.7% in test [4]; 75.8% (active) and 77.4% (active) in test [5]; 90% (active) and 88.4% (active) in test [6].
With `COC1OCCC(n2c(C)cc3c(N)ncnc32)C1O` (configuration not stated), the growth inhibition in test [1] is -7.3% and 1.55%; in test [2] it was -19.2% and -8.6%; in test [3], -28.6% and -11.8%; in test [4], -4.15% and -1.7%; in test [5] it was -22.1% and -20.6%; in test [6] it was -29.2% and 2.05%.
On to `O=C(O)/C=C/c1ccc(Cl)cc1`, for which the growth inhibition was 16.8% and 8.15% in test [1]; -8.8% and -22.6% in test [2]; 16.8% and 2.3% in test [3]; -35.3% and -6.2% in test [4]; -3.9% and -3.4% in test [5]; 26.9% and 13.4% in test [6].
Consider `[Cl][Pr]([Cl])[Cl]`, for which the growth inhibition in test [1] is 21.9% and 19.1%; in test [2] it was -7.65% and 5.55%; in test [3], -3.4% and 33.6%; in test [4], 1.6% and 19.1%; in test [5], 7.65% and 22.9%; in test [6], 1.4% and 42.2%.
In the case of `NC(=O)N/N=C/C=C/c1ccccc1`, the growth inhibition was 18.4% and -1.3% in test [1]; 12.7% and 3.1% in test [2]; 6.85% and -6.75% in test [3]; 7.55% and -20.4% in test [4]; -0.4% and -14.1% in test [5]; 5.05% and 6.95% in test [6].
`O=C(O)CCCCCCCCCCCCC1C=CCC1` (configuration not stated): the growth inhibition in test [1] is -11.2% and -0.55%; in test [2], -31.5% and -17.9%; in test [3], 5.95% and -4.1%; in test [4], -4.4% and 9.45%; in test [5], -22.8% and -16.8%; in test [6] it was -11.2% and -6.05%.
Consider `OCC(O)C(O)C(O)c1cnn(-c2ccccc2)n1` (configuration not stated), for which the growth inhibition in test [1] is 8.95% and 4.85%; in test [2] it was -5.4% and 1.9%; in test [3] it was -4.6% and -4.7%; in test [4], 1.75% and -3.7%; in test [5] it was -2.85% and -8.2%; in test [6], 14.6% and -0.05%.
Regarding `S=c1nc[nH]c2ccccc12`, the growth inhibition in test [1] was -2.5% and -12.8%; in test [2] it was -4.8% and -16.8%; in test [3], -11% and 12.9%; in test [4] it was -98.9% and -0.05%; in test [5], -2.75% and -2.25%; in test [6], 5% and 5.65%.
With `CCOc1ccc(C=O)cc1OC`, the growth inhibition in test [1] is -29.6% and -0.5%; in test [2] it was -53.1% and -10.4%; in test [3] it was -52.6% and 0.25%; in test [4], -6.4% and 4.25%; in test [5], -26.9% and -0.4%; in test [6], -11.4% and 0.1%.
Take `CC(C)(C)OC(=O)C1CCON1C1OC(C(O)CO)C2OC(C)(C)OC21` (configuration not stated): the growth inhibition was -3.45% and 48.1% in test [1]; 7.85% and 43% in test [2]; 2.4% and 57.9% in test [3]; -8.25% and 19% in test [4]; 13.2% and 38.5% in test [5]; 10.8% and 59.4% in test [6].
`Cc1cc(=O)[nH]c2ccc(Cc3ccccc3)cc12`: the growth inhibition in test [1] was -1.2% and 28.1%; in test [2], 10.4% and 5.75%; in test [3] it was -7.75% and 17.6%; in test [4], -26.2% and 6%; in test [5], -4.6% and -2.65%; in test [6] it was 16.9% and 21.9%.
For the compound `NC(CCCc1ccccc1)C(=O)O` (configuration not stated), the growth inhibition in test [1] was 7.05% and 3.35%; in test [2], -7.4% and 0.65%; in test [3], -5.15% and 1.45%; in test [4], -77% and -22.5%; in test [5] it was 20.6% and -1.2%; in test [6] it was -26.9% and -10%.
Turning to `NC(Cc1cnc[nH]1)C(=O)O` (configuration not stated), the growth inhibition is -15.4% and 3.95% in test [1]; -27.9% and 0.2% in test [2]; 2.35% and 16.4% in test [3]; -0.05% and 3.55% in test [4]; -4.35% and 3.9% in test [5]; -20.9% and -3.1% in test [6].
Take `CCOC(=O)C1=C(C)NC(=O)NC1c1ccccc1` (configuration not stated): the growth inhibition was 9.5% and -7% in test [1]; 15.1% and -20.2% in test [2]; -0.15% and 4.45% in test [3]; -19.1% and 6.95% in test [4]; -0.9% and 15.2% in test [5]; 35.9% and -8.4% in test [6].
With `O=C(OCC(OC(=O)c1ccccc1)C(OC(=O)c1ccccc1)c1cnn(-c2ccccc2)n1)c1ccccc1` (configuration not stated), the growth inhibition is -24.1% and 4.05% in test [1]; 4.1% and 15.4% in test [2]; -34.4% and -11.9% in test [3]; -35% and -15.7% in test [4]; -10.8% and -1.55% in test [5]; -4.25% and 17.6% in test [6].
In the case of `CC(=O)OC1CCC2(C)C(CCC3(C)C2CCC2C4=CC(C)(C)CCC4(C)CCC23C)C1(C)C` (configuration not stated), the growth inhibition in test [1] was 14.1% and -0.45%; in test [2] it was 10% and -9.7%; in test [3] it was -10.7% and -1.75%; in test [4], 13.4% and -3.6%; in test [5], 10.6% and -4.15%; in test [6] it was 20.1% and 7.15%.
With `CC1(C)OCC(C2OC(C)(C)OC2C2OC(O)C=CC2=O)O1` (configuration not stated), the growth inhibition in test [1] is 19.8% and 18.5%; in test [2], 18.9% and 2.1%; in test [3] it was 24.6% and 6.5%; in test [4], 9.05% and -4.9%; in test [5] it was 24.9% and 10.9%; in test [6], 20.3% and 10.6%.
For the compound `O=C(O)C1=C/C(=C(/c2ccccc2)c2cc(C(=O)O)c(O)c3ccccc23)c2ccccc2C1=O`, the growth inhibition in test [1] is 4.2% and -7.7%; in test [2] it was -29.1% and -27.1%; in test [3], -21.2% and -34.4%; in test [4], 22.7% and 23.1%; in test [5], -9.45% and -3.8%; in test [6] it was -1.45% and -4.1%.
`Nc1c(O)nc[nH]c1=O`: the growth inhibition in test [1] was 3.5% and -8.25%; in test [2], -5.15% and -3.15%; in test [3], -9% and -8.55%; in test [4], -1.55% and -39.1%; in test [5] it was 4.8% and -10.2%; in test [6], -16.6% and -8.95%.
On to `O=C(O)C1OC1C(=O)O` (configuration not stated), for which the growth inhibition in test [1] is -24.1% and -0.45%; in test [2] it was -30.2% and -4.6%; in test [3], -23.9% and -5.4%; in test [4], -39.7% and -23.8%; in test [5] it was -21.5% and -5.95%; in test [6] it was -10.4% and 13.7%.
On to `CC(=O)OCC1OC(n2c(=S)n(-c3ccc(C)cc3)c(=O)c3ccccc32)C(OC(C)=O)C(OC(C)=O)C1OC(C)=O` (configuration not stated), for which the growth inhibition in test [1] was 2.2% and 32%; in test [2] it was 6.1% and 18.4%; in test [3], -11.1% and 15.9%; in test [4] it was 21% and 21.2%; in test [5], -6.65% and 14.7%; in test [6] it was -9.4% and 4.9%.

The values above are taken from PubChem BioAssay (NCI).
